A selection: hits, their analogues and other compounds. The true share with any hit is near 0.95%.
Giardia FBPA inh-1 = Giardia lamblia aldolase inhibition; A8B2U2; purified Giardia FBPA; Potency, µM (titrated, usually from 59.6 µM), inactives show top-dose activity, negative = inhibition, usual class: inhibitors; 0.71% of 290,000 active; AID 2451; note: nearly all actives have a fitted effect of over 55% in size
Target sequence (A8B2U2 whole entry, looked up): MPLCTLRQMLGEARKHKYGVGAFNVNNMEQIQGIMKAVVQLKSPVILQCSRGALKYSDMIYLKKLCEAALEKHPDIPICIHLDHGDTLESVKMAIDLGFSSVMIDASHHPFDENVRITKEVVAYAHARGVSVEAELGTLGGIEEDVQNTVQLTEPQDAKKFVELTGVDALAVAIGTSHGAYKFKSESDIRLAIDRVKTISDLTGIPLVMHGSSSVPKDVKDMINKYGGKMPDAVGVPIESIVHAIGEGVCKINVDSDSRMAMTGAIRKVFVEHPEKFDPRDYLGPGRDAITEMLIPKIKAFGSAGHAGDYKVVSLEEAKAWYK
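40 nM FBPA preincubated 10 min at RT with compound (up to 57.5 uM final), then substrate plus GAPDH/TPI/NAD/arsenate coupling and diaphorase/resazurin added. Fluorescence read after 20 min at RT, 525/598 nm.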
TbPYK inhibitor = inhibitors of Trypanosoma brucei pyruvate kinase. Q57TT1. TbPYK enzyme, Kinase-Glo Plus ATP luminescence, 45 min. Potency, µM (series often up to 76.8 µM), inactives show at the highest dose activity, negative = inhibition, most hits filed as inhibitors. 0.12% of 410,000 active. AID 624173; note: nearly all actives have a fitted effect of over 50% in size
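T. brucei PYK with substrate was exposed to pin-transferred compounds across a concentration series, then started with 130 uM ADP (final). After 45 min at room temperature, Kinase-Glo Plus luminescence was read, normalized and curve-fitted.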
RE007 growth inh = less growth of the S. pombe RE007 Vpr strain. S. pombe RE007 Vpr strain, BacTiter-Glo ATP luminescence, 24 h. 0.21% of 360,000 active. Potency, µM (series often up to 92.2 µM), for inactives: at the top dose activity change, negative = less growth, most hits filed as inhibitors; active = well fitted falling curve with a large enough effect; inconclusive = small, poorly fitted or top-dose-only effect; inactive = no such curve, though single readings can be large or run the other way; note: nearly all actives have a fitted effect of over 50% in size
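Fission yeast RE007 carrying one integrated HIV-1 vpr copy, seeded at OD 0.01 in PMG+AL medium with 23 nL pinned compound. Grown 24 h at 30 degrees; viability read by BacTiter-Glo luminescence after 5 min.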
LmPK inhibitor = inhibitors of Leishmania mexicana pyruvate kinase | 0.37% of 290,000 active | Potency, µM (doses to about 57.5 µM), for the others: top-dose activity change, negative = inhibition, hits mostly inhibitors | Q27686 | purified LmPK, Kinase-Glo ATP luminescence, 1 h
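Screened at intermediate enzyme activity to detect both inhibitors and activators: LmPK at 0.1 nM, with a 0.5 nM enzyme column as activation reference. PEP 0.5 mM, ADP 0.1 mM; ATP detected by luminescence after 1 h.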
Giardia growth = blocks growth of Giardia lamblia trophozoites. shares compounds with Giardia FBPA inh-1. Potency, µM (titrated, usually from 57.5 µM), without a hit: top-dose activity change, negative = inhibition, usual class: inhibitors. 5% of 1,500 active. Giardia lamblia trophozoite growth inhibition;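 note: trophozoites exposed to compound for 48 h at 37 °C; nearly all actives have a fitted effect of over 70% in size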
Mammalian tox = toxic to mammalian cells in Giardia aldolase counter-screen. shares compounds with Giardia FBPA inh-1. mammalian cell viability counter-screen, qHTS. Potency, µM (titrated, usually from 57.5 µM), for inactives: at the highest dose viability change, negative = toxicity, usual class: inhibitors. 4% of 1,500 active;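 note: Chinese hamster ovary cells used as mammalian cytotoxicity surrogate; viability measured as cellular ATP by luminescence; compound exposure lasted 48 h before reading; nearly all actives have a fitted effect of over 60% in size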
Giardia FBPA inh-2 = confirmation of Giardia fructose-bisphosphate aldolase inhibitors | shares compounds with Giardia FBPA inh-1 | purified Giardia aldolase enzyme activity, qHTS | Potency, µM (series often up to 57.5 µM), without a hit: at the top dose activity change, negative = inhibition, usual class: inhibitors | 5% of 1,500 active | AID 2787; note: nearly all actives have a fitted effect of over 45% in size
Rabbit aldolase = blocks rabbit muscle aldolase in Giardia aldolase selectivity test | shares compounds with Giardia FBPA inh-1 | Rabbit muscle FBPA enzyme inhibition, selectivity counter-screen | Potency, µM (titrated, usually from 57.5 µM), without a hit: at the top dose activity, negative = inhibition, most hits filed as inhibitors | 4% of 1,500 active | AID 2794; note: nearly all actives have a fitted effect of over 60% in size
Target sequence (P00883 whole entry, looked up): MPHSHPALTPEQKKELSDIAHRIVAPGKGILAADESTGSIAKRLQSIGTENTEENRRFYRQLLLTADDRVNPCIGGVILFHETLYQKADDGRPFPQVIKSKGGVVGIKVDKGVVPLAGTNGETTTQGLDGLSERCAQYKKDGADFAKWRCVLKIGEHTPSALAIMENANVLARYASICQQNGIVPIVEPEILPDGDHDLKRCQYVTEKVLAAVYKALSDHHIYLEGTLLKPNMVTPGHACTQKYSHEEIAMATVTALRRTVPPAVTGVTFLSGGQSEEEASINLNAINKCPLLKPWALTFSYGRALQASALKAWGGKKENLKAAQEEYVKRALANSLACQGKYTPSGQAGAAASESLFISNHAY
GAPDH coupling = counter-screen for Giardia aldolase inhibitors: GAPDH coupling enzyme; AID 2795; 6% of 1,500 active; GAPDH coupling enzyme counterscreen, biochemical, qHTS; shares compounds with Giardia FBPA inh-1; Potency, µM (titrated, usually from 57.5 µM), for inactives: at the highest dose activity change, negative = inhibition, actives largely listed as inhibitors; note: nearly all actives have a fitted effect of over 55% in size
* hit, by the source's call; [ ] = remark or other dose. Unless noted, calls come from the whole dose curve; as a rule, active = well fitted curve in the direction sought with a large enough effect; inconclusive = small, poorly fitted or top-dose-only effect, or another doubt; inactive = no such curve, though single readings can be large; an effect the other way counts as inactive or inconclusive. % is set by controls: 0 for no effect and ±100 for the full control effect; potency is the fitted concentration of half-maximal effect.

For CC(C)c1cccc(OCCCCN(C)C)c1 the results were Giardia FBPA inh-1 16µM*, TbPYK inhibitor -4%, RE007 growth inh 3%, LmPK inhibitor -1%, Giardia growth inconclusive, Mammalian tox -6%, Giardia FBPA inh-2 8%, Rabbit aldolase 6% and GAPDH coupling 2%.
Screening S=C(Nc1ccc2c(c1)OCO2)Nc1ccc2c(c1)OCO2 returned Giardia FBPA inh-1 -27%, TbPYK inhibitor -19%, RE007 growth inh -29% and LmPK inhibitor -3%.
`CCN1CCN(CC(=O)Nc2ccc(OC(F)(F)F)cc2)CC1` gave Giardia FBPA inh-1 18µM*, TbPYK inhibitor 2%, RE007 growth inh -1%, LmPK inhibitor -2%, Giardia growth 83%, Mammalian tox 4%, Giardia FBPA inh-2 3%, Rabbit aldolase 7% and GAPDH coupling -11%.
O=C(O)CCCNc1cc(N2CCN(C(=O)c3ccco3)CC2)c2noc3c2c1C(=O)c1ccccc1-3 was read as Giardia FBPA inh-1 3.5µM*, TbPYK inhibitor -4%, RE007 growth inh -6%, LmPK inhibitor -19%, Giardia growth inconclusive, Mammalian tox -18%, Giardia FBPA inh-2 inconclusive, Rabbit aldolase inconclusive and GAPDH coupling inconclusive.
CCn1ncc(NC(=S)Nc2ccc(OC)c(OC)c2)c1C(N)=O was read as Giardia FBPA inh-1 16µM*, TbPYK inhibitor -7%, RE007 growth inh -13%, LmPK inhibitor -7%, Giardia growth -30%, Mammalian tox -6%, Giardia FBPA inh-2 -15%, Rabbit aldolase -5% and GAPDH coupling -5%.
For Cc1cc(NC2=CC(=O)C(=O)c3ccccc32)no1 the results were TbPYK inhibitor -11% and RE007 growth inh -28%.
O=C1c2ccccc2C(=O)c2ccccc21 was read as Giardia FBPA inh-1 4% and TbPYK inhibitor 1%.
Screening Cc1ccc(-n2c(C)n[nH]c2=S)cc1 returned Giardia FBPA inh-1 inconclusive, TbPYK inhibitor inconclusive, RE007 growth inh 0% and LmPK inhibitor -10%.
`O=C(CCCCCCCCC#CI)Oc1ccccc1` gave TbPYK inhibitor -7%.
Screening COCCNC(=S)NNc1cccc(C(=O)O)c1 returned Giardia FBPA inh-1 8.9µM*, TbPYK inhibitor -12%, RE007 growth inh -13%, LmPK inhibitor 1%[11.5 µM], Giardia growth -1%[38.3 µM], Mammalian tox 4%, Giardia FBPA inh-2 0%, Rabbit aldolase 1% and GAPDH coupling -13%.
CC(=O)Nc1ccc(NC(=O)/C=C/c2ccc3c(c2)OCO3)cc1 was read as Giardia FBPA inh-1 -3%, TbPYK inhibitor -8%, RE007 growth inh -10% and LmPK inhibitor 1%.
For CCOCCCn1c(=N)c(C(=O)NC(C)c2ccccc2)cc2c(=O)n3cccc(C)c3nc21 (stereo unspecified) the results were TbPYK inhibitor 9%.
For CC(=O)Nc1cc2ccccc2oc1=O the results were Giardia FBPA inh-1 4%, TbPYK inhibitor 6%, RE007 growth inh 5% and LmPK inhibitor 0%.
For Cc1nn(-c2ccc(F)cc2)c(-n2cccc2)c1C(=O)N1CCN(c2ccc(F)cc2)CC1 the results were TbPYK inhibitor -2%.
For COc1ccc(OCC(=O)NNC(=O)c2ccccn2)cc1 the results were Giardia FBPA inh-1 16µM*, TbPYK inhibitor 1%, RE007 growth inh -1%, LmPK inhibitor 1%, Giardia growth 8%[10.4 µM], Mammalian tox 8%, Giardia FBPA inh-2 -1%, Rabbit aldolase -5% and GAPDH coupling -4%.
`CCN1CCN(CCOCCOc2ccccc2-c2ccccc2)CC1` gave Giardia FBPA inh-1 18µM*, LmPK inhibitor -1%, Giardia growth 11%[10.4 µM], Mammalian tox -9%, Giardia FBPA inh-2 7%, Rabbit aldolase -2% and GAPDH coupling 2%.
Screening CCOc1cc(C(=O)Nn2cnnc2)cc(OCC)c1OCC returned Giardia FBPA inh-1 4%, TbPYK inhibitor 3%, RE007 growth inh 1% and LmPK inhibitor 2%.
`CCc1cc2c(cc3c(=O)n(CC(=O)NC(C)c4ccccc4)ncn32)s1` (stereo unspecified) gave TbPYK inhibitor -8%.
Screening COc1cc(/C=N/n2c(=S)[nH]nc(C)c2=O)cc([N+](=O)[O-])c1O returned Giardia FBPA inh-1 16µM*, TbPYK inhibitor -6%, RE007 growth inh -6%, LmPK inhibitor 1%, Giardia growth inconclusive, Mammalian tox -4%, Giardia FBPA inh-2 2%, Rabbit aldolase -9% and GAPDH coupling 4%.
Screening CC(C)CC(=O)N1CCN(Cc2ccc(C(F)(F)F)cc2)CC1 returned Giardia FBPA inh-1 32µM*, TbPYK inhibitor 4%, RE007 growth inh -1%, LmPK inhibitor 0%, Giardia growth -23%, Mammalian tox -22%, Giardia FBPA inh-2 6%, Rabbit aldolase -5% and GAPDH coupling -13%.
Screening CC(C)C(=O)NC(=S)Nc1nnn(C)n1 returned Giardia FBPA inh-1 3.2µM*, TbPYK inhibitor -23%, RE007 growth inh 2%, LmPK inhibitor 1%, Giardia growth inconclusive, Mammalian tox 0%, Giardia FBPA inh-2 -1%, Rabbit aldolase 7% and GAPDH coupling 6%.
`COc1ccccc1-n1c(CNC(=O)c2ccco2)n[nH]c1=S` gave Giardia FBPA inh-1 11µM*, TbPYK inhibitor inconclusive, RE007 growth inh -6%, LmPK inhibitor -9%, Giardia growth 52%, Mammalian tox 9%, Giardia FBPA inh-2 2%, Rabbit aldolase 1% and GAPDH coupling 13%.
COc1ccc(-c2cc(-c3ccco3)[nH]c(=O)c2C#N)cc1 was read as Giardia FBPA inh-1 20µM*, TbPYK inhibitor 3%, RE007 growth inh 0%, LmPK inhibitor 12%, Giardia growth -29%, Mammalian tox -7%, Giardia FBPA inh-2 -12%, Rabbit aldolase -1% and GAPDH coupling -1%.
